VACV E9 pol inh: vaccinia E9 polymerase processive synthesis inhibition | in vitro processive DNA synthesis, absorbance read-out; hits give low values | normalized absorbance, % (test concentration not listed) | 46,000 compounds, 0.94% hits | AID 493162; in the data active = normalized absorbance mostly below about 85%, no sharp cut-off; inactive = mostly above about 86%
Numbers stand for hits. The full list was thinned out, with hits kept by preference.

`Cc1ccc(C(=O)N/C(=C\C=C/c2ccccc2)C(=O)NCC2CCCO2)cc1` (stereo not drawn) gave VACV E9 pol inh inactive.
Screening CC(C(N)=O)N1C(=O)c2ccccc2C1=O (stereo not drawn) returned VACV E9 pol inh inactive.
`Cc1c(C)n(CCN(C)C)c2ccc(C(=O)OCCN(C)C)cc12` gave VACV E9 pol inh 62.
`COc1ccc(-c2cc(=Nc3ccc(OC)c(OC)c3)c3ccccc3o2)cc1` gave VACV E9 pol inh inactive.
Cc1c(Sc2ccc(Cl)cc2)cnn1C(=O)Nc1cccc(C(F)(F)F)c1 was read as VACV E9 pol inh 71.
Cc1ccc(C(=O)CC(c2ccccc2)S(=O)(=O)c2ccccc2)cc1 (stereo not drawn) was read as VACV E9 pol inh inactive.
COC(=O)c1cccc2c1-c1ccccc1/C2=N/O was read as VACV E9 pol inh 58.
Screening CCOC(=O)c1c(C)n(Cc2ccccc2)c2ccc(O)cc12 returned VACV E9 pol inh inactive.
For C[n+]1ccc(/C=C/c2ccccc2F)c2ccccc21 the results were VACV E9 pol inh inactive.
Screening COc1ccc2nc(-c3ccccc3)cc(C(=O)O)c2c1 returned VACV E9 pol inh inactive.
Screening CC(=O)Nc1ccc(OCCCl)c(OCCCl)c1 returned VACV E9 pol inh inactive.
Screening NNc1nc2ccccc2s1 returned VACV E9 pol inh 78.
Screening CN(C)c1ccc(C(O)c2cccs2)cc1 (stereo not drawn) returned VACV E9 pol inh inactive.
O=C(Nc1ccc(Cl)cc1)C1=Cc2ccccc2OC1 was read as VACV E9 pol inh 65.
Screening CC1(C2(C)NC(=S)N(c3ccccc3)N2)COCOC1 (stereo not drawn) returned VACV E9 pol inh inactive.
S=c1cc(-c2ccccc2)ss1 was read as VACV E9 pol inh inactive.
For Cc1cccc(Nc2cc(C)nc3ccccc23)c1 the results were VACV E9 pol inh 77.
Screening COc1ccc(C(=O)CNC2=NCCC2)cc1 returned VACV E9 pol inh inactive.
Screening CN(C)CCN(C(=O)c1ccco1)c1nc2cc3c(cc2s1)OCO3 returned VACV E9 pol inh 61.
Screening Cc1cc(NC(=O)c2cc(-c3ccc(F)cc3)no2)nn1CC(=O)N1CCC(C)CC1 returned VACV E9 pol inh inactive.
COc1ccc(CCCC(=O)O)cc1 was read as VACV E9 pol inh inactive.
O=C(NCCCn1ccnc1)c1cc2nc(-c3ccccc3)cc(-c3ccccc3)n2n1 was read as VACV E9 pol inh inactive.
For OCc1ccccc1CN1CCOCC1 the results were VACV E9 pol inh inactive.
`Cc1cc(NC(=O)CC2CCCCC2)nc2c1c(=O)oc1ccccc12` gave VACV E9 pol inh inactive.
CN(C)Cc1ccc2ccc3cccc4ccc1c2c34 was read as VACV E9 pol inh 12.
For O=C(O)C(Cc1ccccc1)N1C(=O)/C(=C/c2ccccc2)SC1=S (stereo not drawn) the results were VACV E9 pol inh inactive.
For O=C1Nc2ccc(Cl)cc2S/C1=C/Nc1ccccc1 the results were VACV E9 pol inh inactive.
Cc1ccc(S(=O)(=O)N2C(=O)CCC2C(=O)NCc2nc(-c3ccccc3)no2)cc1 (stereo not drawn) was read as VACV E9 pol inh inactive.
For N#CC(C#N)=C1N=NNN1c1ccccc1 the results were VACV E9 pol inh inactive.
Cc1cc(Nc2ccccc2)n2cnnc2n1 was read as VACV E9 pol inh inactive.
Screening COc1ccc(CNC(=O)c2cc(Nc3ccccc3OC)nc3ccccc23)cc1 returned VACV E9 pol inh inactive.
`COC(=O)c1cc(S(=O)(=O)NC2CCCC2)cn1C` gave VACV E9 pol inh inactive.
For Cc1ccnc(SCC(=O)Nc2cccc(C(F)(F)F)c2)n1 the results were VACV E9 pol inh inactive.
For COc1ccc(OCCn2c(=O)oc3ccccc32)cc1 the results were VACV E9 pol inh inactive.
CCOC(=O)c1c(C)n(CC)c2ccc(O)cc12 was read as VACV E9 pol inh inactive.
Screening Cc1cc(Nc2ccccc2)n(-c2ccccc2C(=O)O)n1 returned VACV E9 pol inh 86.
O=c1c2nnn(Cc3ccc(F)cc3)c2ncn1Cc1ccc(F)cc1 was read as VACV E9 pol inh 69.2.
`O=C1c2cccc3cccc(c23)C(=O)N1c1ccc(O)cc1` gave VACV E9 pol inh inactive.
For CC(C)N(Cc1nc(-c2ccccc2)no1)C(=O)C1CCCCC1 the results were VACV E9 pol inh inactive.
Screening Cc1ccc2[nH]c(-c3ccccc3)c(CN3CCCC3)c(=O)c2c1 returned VACV E9 pol inh inactive.
`CC1CN(C(=O)COC(=O)c2ccc(I)cc2)CC(C)O1` (stereo not drawn) gave VACV E9 pol inh inactive.
CC1(C)CC2CC(C)(CN2c2nc(-c3ccco3)cc(C(F)(F)F)n2)C1 (stereo not drawn) was read as VACV E9 pol inh inactive.
COc1ccc(-c2cc(=NCCc3ccccc3)c3cc(C)ccc3o2)cc1 was read as VACV E9 pol inh 40.9.
For O=C(O)c1ccc(N2N=C(C(F)(F)F)/C(=C/c3ccc(OC(=O)c4cccs4)cc3)C2=O)cc1 the results were VACV E9 pol inh 23.
For NC(=O)C1CCN(C(=S)Nc2ccc(Cl)cc2)CC1 the results were VACV E9 pol inh inactive.

Source: PubChem BioAssay
